In one experiment the test system is RARa homodimer (NR concentration 270 nM). The experiment can be described thus: PBM binding z-score (relative to random genomic background probes); higher = stronger binding; sequences stand for … in GC…GCGATTGACAGCGTAGAATGAAGG
The method, boiled down:
(§1)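 Custom Agilent 4×180K protein-binding microarrays carried double-stranded probes. Their 34-nt variable regions held direct-repeat seeds, single-nucleotide variants, half-site ablations and random human genomic background sequences. Arrays were incubated 1 h with ligand-free nuclear receptor dimers in PBS pH 7.4, 2% milk, 0.02% Triton X-100, 1 mM DTT, 0.2 mg/mL BSA and 0.4 mg/ml salmon testes DNA. Antibodies against each partner (one per run) detected binding, and scanned fluorescence was regression-normalized. Binding z-scores use random background probes as reference.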
As to CCTCCTGGGCCAAGGTCATTGATCAGTCAAAGCA, the PBM binding z-score was -0.129.
In the case of ATCTCTGGGTAAAGTTCAGTGAAAGATCGATAGA, the PBM binding z-score stood at 1.47.
For CTCGAAAGGTTGTGCTCAGGTGAGTATACCAAAC, the PBM binding z-score is 0.121.
In the case of ATCGAAAGGTCGTGAGGTGAGTATTCAGAAAGGC, the PBM binding z-score stood at 0.587.
As for AGAATGAGGTTACCAACGATCAGGGAAACGCTTG, the PBM binding z-score was -0.203.
On to TCATCTAGGTAAAAGGTGAAAGTCGGTGTGGTAA, for which the PBM binding z-score is 1.26.
For TCTAGCAGGCCAGAGGGTCTCTCAAGAGGTACGG, the PBM binding z-score is -0.894.
Turning to CAAACTAGGTCACCGGAAGGTCACAGTCCGCATG, the PBM binding z-score stood at 3.12.
Take ATCTCTAGGAAAAAGTTCAGTGAATCCCGAGGAT: the PBM binding z-score was 1.
On the same count and under the same terms, then TCTAGTTGGTTAAAGGTCACACACTCGAAATGCG, with 4.25.
As for CGTCGAAGGTCAAGGTCAGTGAAAGAGACTCGAA, the PBM binding z-score worked out at 1.26.
Still for that read-out and setting: the figure for CCGACTGGGGCAAGGTTACCAGAACGCACAGCCA is -0.644.
As for TCTTGTAGATCAAAGGTGAAGAAAGCCGAAGCCT, the PBM binding z-score was -0.538.
ATATGTAGGTTAGCTGGGGTCATTCGGACTAGGC had a PBM binding z-score of 1.19.
As for TCTCGGAGGACTCGAAGGTCAGAGCTTTCCAGAG, the PBM binding z-score is -1.07.
CCGAGTAGGTGATGGGGCATTCAGGCAACGGTGA: the PBM binding z-score was -0.778.
Consider TCGAGTAGGGTAGGGGCATTCAGAATGGCGTCGA, for which the PBM binding z-score turned out to be 0.0821.
For TCATATACGTAAAAGGTGAAAGTCGGTGTGGTAA, the PBM binding z-score came out at 1.88.

A further experiment has as its system RARb:RXRa (NR concentration 270 nM, RXRa partner concentration 90 nM). The experiment is described as above. The method, boiled down: as §1
Take TCGAGTAGGTTAGGGGCATTCACAATGGCGTCGA: the PBM binding z-score is 0.977.
Sequence TCAAATAGGTAAACAGGTGAAAGTCCGTAAGTTA registered a PBM binding z-score of 0.892.
On the same count and under the same terms, then CTACCAAGGTGAACAAGGTCGGTGATTACTATTC, with 1.97; and GCATATAGGTAATACAAGGTGAATGTCCGATTGT, with 0.305; and CATCAAAGTTCAAGGTAACGTAACAGAAAGCAGC, with 5.31.
On the same count and under the same terms, the figure for ATATGTAGGTTAGCTGGGATCATTCAGACTAGGC is 0.723; for ACTTACGGTTCAACGAGGTTATAGCACGCGTATA it is 1.59; for CCTACTCGGCCAAAGGTCATTGATTCCAATGCTC it is 4.56.
As for CCTAGTTGGTCAGGAGGTGACACACCGGATATGA, the PBM binding z-score is 1.25.
On the same count and under the same terms, then TGACCAAGGTGAAGGTCGTTGATCCCTCTGTAGA, with 2.11; and GGAACGAGGGCATACGAGTTGATAGCATGGCGAT, with 1.7; and TCTATTAGTTGAAGGGCGACCGACGAGTCCGTTT, with 0.714.
Same read-out and setting: then TCTTGTAGATCAAGCAGGTTGAGAAAGCCTGAGT, with -0.242.
As to ACAGACAGGTGATGAATGTAACTCAGGCTATCAT, the PBM binding z-score is 0.0754.
Consider AGAATGAGGTTACCACAGATCAGGGAAACGCTTG, for which the PBM binding z-score was determined as 1.99.
ACAGACAGGTGAGGAAGGTAACTCAGGCTATCAT came in with a PBM binding z-score of 0.494.
On the same count and under the same terms, the figure for GATACAGGGTCAAGCCCAGAGTACGCGTATTGAT is 4.53; for CCTTACGGGTCAAGGCTATAGCACGGGTGGTACG it is 3.98; for CCTAGTTGGTCAGTAGGTCACACACCGGATATGA it is 2.91.
Regarding AATCGGAGGACAAAGGTCAGAGCTACGCCAGTGA, the PBM binding z-score came out at 4.54.
CAAACTAGGTCAAGAGGACAAAGTCCGCTTCCCG registered a PBM binding z-score of 4.37.
CCTAGCAGGCCAGGGTCATTCAAGCATTTCGCTT returned a PBM binding z-score of 2.57.
CCTCCTGGGCCAAGGTCATTGATCAGTCAAAGCA returned a PBM binding z-score of 3.47.
In the case of ATCTCTGGGTAAAGTTCAGTGAAAGATCGATAGA, the PBM binding z-score worked out at 2.73.
On the same count and under the same terms, then CTCGAAAGGTTGTGCTCAGGTGAGTATACCAAAC, with 1.2; and ATCGAAAGGTCGTGAGGTGAGTATTCAGAAAGGC, with 4.08; and AGAATGAGGTTACCAACGATCAGGGAAACGCTTG, with 1.83.
The sequence TCATCTAGGTAAAAGGTGAAAGTCGGTGTGGTAA gave a PBM binding z-score of 2.15.
For TCTAGCAGGCCAGAGGGTCTCTCAAGAGGTACGG, the PBM binding z-score is -0.239.
On to CAAACTAGGTCACCGGAAGGTCACAGTCCGCATG, for which the PBM binding z-score is 5.42.
Sequence ATCTCTAGGAAAAAGTTCAGTGAATCCCGAGGAT gave a PBM binding z-score of 1.78.
With TCTAGTTGGTTAAAGGTCACACACTCGAAATGCG, the PBM binding z-score came to 4.77.
For the sequence CGTCGAAGGTCAAGGTCAGTGAAAGAGACTCGAA, the PBM binding z-score was 5.88.
CCGACTGGGGCAAGGTTACCAGAACGCACAGCCA had a PBM binding z-score of 1.63.
On to TCTTGTAGATCAAAGGTGAAGAAAGCCGAAGCCT, for which the PBM binding z-score stood at 1.49.
ATATGTAGGTTAGCTGGGGTCATTCGGACTAGGC displayed a PBM binding z-score of 3.05.
Same read-out and setting: the figure for TCTCGGAGGACTCGAAGGTCAGAGCTTTCCAGAG is 2.17.
Still for that read-out and setting: the figure for CCGAGTAGGTGATGGGGCATTCAGGCAACGGTGA is 0.297; for TCGAGTAGGGTAGGGGCATTCAGAATGGCGTCGA it is 0.666.
Sequence TCATATACGTAAAAGGTGAAAGTCGGTGTGGTAA registered a PBM binding z-score of 1.9.
